High-throughput results (PubChem)
LT uptake inh: anthrax lethal toxin internalization inhibition; Cells, anthrax lethal toxin internalization, FRET ratio (460/530); Potency, µM (titrated, usually from 40 µM), for inactives: at the highest dose activity change, negative = inhibition, usual class: inhibitors; 0.67% of 70,000 active; further: on the % scale 0 is the no-effect control and ±100 the full control effect; nearly all actives have a fitted effect of over 50% in size
AmpC inh det: inhibitors of E. coli AmpC beta-lactamase with detergent. Potency, µM (top dose mostly 28.7 µM), without a hit: at the highest dose activity change, negative = inhibition. purified AmpC, nitrocefin hydrolysis with detergent. 0.09% of 71,000 active; active means well fitted curve in the direction sought with a large enough effect; inconclusive means small, poorly fitted or top-dose-only effect; further: on the % scale 0 is the no-effect control and ±100 the full control effect
Target sequence (P00811 whole entry, looked up): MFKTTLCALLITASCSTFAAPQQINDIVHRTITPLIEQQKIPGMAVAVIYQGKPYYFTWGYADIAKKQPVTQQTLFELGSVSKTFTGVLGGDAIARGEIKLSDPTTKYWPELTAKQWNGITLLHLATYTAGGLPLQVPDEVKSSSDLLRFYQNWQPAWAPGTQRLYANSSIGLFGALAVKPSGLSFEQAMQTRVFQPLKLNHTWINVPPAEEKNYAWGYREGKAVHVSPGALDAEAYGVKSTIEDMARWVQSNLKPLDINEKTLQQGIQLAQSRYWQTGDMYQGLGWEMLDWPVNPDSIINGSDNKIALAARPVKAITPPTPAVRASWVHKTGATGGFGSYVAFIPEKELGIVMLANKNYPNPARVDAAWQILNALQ
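E. coli AmpC (5.3 nM) in 20 mM phosphate pH 7.0 with 0.01% Triton X-100, preincubated 15 min RT with compound; nitrocefin (2 uL of 800 uM stock) hydrolysis followed by 480 nm absorbance every 20 s over 4 min.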
SmPrx2 inh: Schistosoma mansoni Prx2 inhibition. S. mansoni Prx2 activity coupled to TGR/GSH (TGR is thioredoxin glutathione reductase), NADPH fluorescence loss, qHTS. AID 448. Potency, µM. 0.07% of 65,000 active
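qHTS, coupled TGR/Prx2 format; 15 min compound preincubation at RT; reaction started with H2O2 (2.5 mM aliquot); kinetic NADPH fluorescence decrease, ex 365/em 450 nm.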
AmpC nodet inh: blocks E. coli AmpC beta-lactamase in absence of detergent; P00811; AmpC nitrocefin hydrolysis, absorbance 480 nm, no detergent; Potency, µM (doses to about 28.7 µM), for inactives: top-dose activity change, negative = inhibition; 1.8% of 71,000 active; AID 585; further: % of control where 0% means no effect
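AmpC, 20 mM phosphate pH 7.0; 15 min cpd preinc, RT; start with nitrocefin (800 uM stock); A480 kinetic read, 20 s intervals, 4 min. No-enzyme wells = negative control.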
* = called active by the depositor; ? = inconclusive; . = not tested or not shown; [ ] = dose if it differs, or a comment. The list is not random: actives were taken first. Their share in the collection is about 2.4%. Unless noted, the call rests on the fitted dose curve. Potency means the concentration at half of the fitted maximal effect.

SMILES	LT uptake inh	AmpC inh det	SmPrx2 inh	AmpC nodet inh
Cc1cc(C)n(-c2nc3ccccc3nc2N2CCN(S(=O)(=O)c3ccc(F)c(C)c3)CC2)n1	15%	-2%	>57	72%
CCCCCCCC(=O)O[C@H](CC(=O)O)C[N+](C)(C)C	-13%	1%	>57	5%
Cc1ccc2nc(NC(=O)CN(C)S(=O)(=O)c3ccc(Br)s3)sc2c1	5µM*	3%	>57	-22%
Cc1ccccc1C1CC(c2ccccc2)Nc2ncnn21 (stereo unspecified)	-23%	10%	>57	4µM*[single pt active]
C1COC1	-8%	10%	.	-5%
COc1ccc(N2CCN(CCCNC(=O)C3CCCN(S(=O)(=O)c4cnc[nH]4)C3)CC2)cc1 (stereo unspecified)	?	12%	>57	4µM*[single pt active]
O=c1cc(O)cc(/C=C\c2ccc(O)c(O)c2)o1	-1%	-3%	>57	6.3µM*
O=C(CSc1nnc(Cc2csc(Nc3cccc(Cl)c3)n2)o1)N1CCc2ccccc21	-26%	1%	>57	13µM*
Cc1cccc(NC(=O)Nc2ccc(C#N)cc2)n1	-7%	3%	>57	0%
c1ccc2c(c1)c1ccccc1n2Cn1c2ccccc2c2ccccc21	-2%[8 µM]	-3%[5.75 µM]	>57	-17%[5.75 µM]
O=C(Nc1ccc(CN2CCOCC2)cc1)c1ccc(-c2ccc(Br)cc2)o1	13µM*	-6%	>57	120%
CCC(C)SCc1nc2ccccc2[nH]1 (stereo unspecified)	5%	-4%	.	-12%
CCOC(=O)N1CCC(Nc2c(-c3ccc(C)c(C)c3)c(=O)c2=O)CC1	10%	-1%	>57	14%
Cc1ccc(CNc2ccc(N3CCOCC3)cc2)s1	-12%	-5%	>57	39%
O=C(CCCn1c(=O)[nH]c2ccccc2c1=O)NC1CCCCCC1	-4%	3%	>57	13%
O=c1cc(-c2ccccc2)oc2cc(O)c(O)c(O)c12	1.3µM*	-4%	>57	7.9µM*
CCC(=O)Nc1c2c(nn1-c1cccc(Cl)c1)CSC2	6%	13%	>57	4µM*[single pt active]
O=C(Cn1nc(Cc2cccnc2)c2ccccc2c1=O)Nc1ccc2c(c1)OCO2	-17%	14%	>57	4µM*[single pt active]
